Measurements reported in PubChem BioAssay (NCATS).
Records with an inconclusive call do not appear. Values without a mark were called inactive. Active and inactive are the calls of the source. The call rests on the fitted dose curve; in most records, active means well fitted inhibition curve with a large enough effect; inconclusive means small, poorly fitted or top-dose-only effect; inactive means flat fitted curve, though single readings scatter.

Molecular target: Aldehyde dehydrogenase, mitochondrial (Homo sapiens) (UniProt P05091)
Assay: qHTS for Inhibitors of the Aldehyde Dehydrogenase Family (ALDH2) Primary screen (AID 2061308); further: nearly all actives have a fitted effect of over 55% in size;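 on activity change, negative = inhibition: plate controls were vehicle for no effect and reference inhibitor for full effect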
Details: ALDH2 enzyme inhibition qHTS, 1536-well; series mostly up to 56 µM; activity change, negative = inhibition: at the top concentration
Potency means the concentration at half of the fitted maximal effect.

`CC(C)(C)OC(=O)N1CCN(c2ccc(NCc3ncc(-c4ccc(C#N)cc4)o3)cc2)CC1` was tested, and the Potency was 1120 nM (active).

Point of comparison: `FC(F)(F)c1cc(-c2ccc(CNc3nc(-c4ccccc4C(F)(F)F)nc4ccsc34)cc2)ccn1`, “activity change, negative = inhibition” value -14.2%. Against it:
- O=C(O)c1ccc(-c2noc(-c3ccccc3Cl)n2)cc1 — higher, 9.62%
- Cc1ccnc(NC(=S)N2CCN(c3ccc(Br)cc3)CC2)c1 — higher, 6.58%
- COc1ccc(-c2nc(-c3cccc(C(=O)O)c3)no2)cc1 — higher, 2.57%
- c1ccc2[nH]c(-c3ccc(NCc4ccc5c(c4)OCCO5)cc3)nc2c1 — higher, 10.8%
- C=C1C(=O)OC2/C=C(\CO)CC/C=C(\C=O)C(O)C(OC(=O)C(C)CC)C12 (stereo not given) — higher, -2.9%
- CCCn1c(-c2ccc(F)cc2)nc2c(N3CCN(CCn4ccnc4)CC3)nc(C)nc21 — higher, 2.53%
- Cc1ccc(C2Nc3cccc4cccc(c34)N2)cc1 — higher, -11%
- O=C1c2ccccc2C(=O)N1c1cccc2cccnc12 — higher, -13.6%
- N#Cc1nc(NCC(F)F)c2ncn(-c3cccc(Cl)c3)c2n1 — higher, 5.33%
- CN(C(=O)OC(C)(C)C)c1ccc(-c2nc3ccccc3s2)cc1 — higher, -1.52%
- N#Cc1ccc(S(=O)(=O)Nc2cnccc2C(=O)Nc2nc(-c3ccccc3)cs2)cc1 — higher, 9.86%
- Oc1c(CNc2ccccc2)cc(COCc2ccccc2)c2cccnc12 — lower, -28.2%
- O=C(NCCc1ccc(O)c(O)c1)c1cc2sccc2n1Cc1ccccc1 — lower, -24%
- CN1CCN(c2ccc(Nc3c4ccccc4nc4ccccc34)cc2)CC1 — lower, -18.3%
- Fc1ccccc1-c1nc(-c2cccc(-c3nn[nH]n3)c2)no1 — higher, 4.04%
- COc1cc(N2CCOCC2)ccc1Nc1ncc(Cl)c(Nc2ccccc2NS(C)(=O)=O)n1 — higher, -6.33%
- FC(F)(F)c1ccccc1-c1nc(NCc2ccc(-c3cccnc3)cc2)c2sccc2n1 — higher, -0.0639%
- O=S(=O)(Nc1cccc2cccnc12)c1ccccc1O — higher, 9.95%
- CC(C)(C)OC(=O)N1CCN(c2ccc(NCc3ccc(-c4cc(C(F)(F)F)cc(C(F)(F)F)c4)o3)cc2)CC1 — lower, -21.6%
- CCOc1ccc(CCNC(=O)c2ccccn2)cc1OCC — higher, 0.0283%
- CN(C)CCN(Cc1ccc(-c2ccc(CNCCc3ccccc3)cc2)cc1)C(=O)CCC1CCCC1 — higher, 27.5%
- O=C(O)c1ccc(-c2noc(-c3ccc(F)cc3)n2)cc1 — higher, 3.47%
- Cc1nnc(-c2cnn(C)c2N)n1CCCc1ccncc1 — higher, 11.8%
- Cc1cc(NCc2ccc(-c3cccnc3)cc2)nc(-c2ccccc2C(C)C)n1 — higher, 45.3%
- COc1ccc2nc(-c3cccc(NC(C)=O)c3)sc2c1 — higher, 18.5%
- C=C1/C(=C/C=C2\CCC[C@]3(C)[C@@H]([C@H](C)/C=C/C(=O)C4CC4)CC[C@@H]23)C[C@@H](O)C[C@@H]1O — higher, -12.1%
- Cc1ccc(-c2ccc(CNc3nc(-c4ccccc4C(C)C)nc4ccsc34)cc2)cn1 — higher, -3.81%
- FC(F)(F)c1ccccc1-c1nc(NCc2ccc(-c3cccc4ccccc34)cc2)c2ccccc2n1 — lower, -16.1%
- Cc1cnc(-c2ccccc2C(F)(F)F)nc1NCc1ccc(-c2cccnc2)cc1 — higher, 55.4%
- Cc1ccsc1CN(C)c1ncnc2ccc(-c3ccc(C(=O)N(C)C)o3)cc12 — higher, -13.9%
- O=C(Nc1cncc(-c2ccncc2)c1)c1cccs1 — higher, -7.32%
- Cc1ccc(C)c(SC2=NS(=O)(=O)c3cc(C(=O)NCc4ccccc4)ccc32)c1 — lower, -26.2%
- COc1ccc(C2Nc3cccc4cccc(c34)N2)cc1 — higher, -11.6%
- COc1cc(NS(=O)(=O)c2ccc(C)cc2)c2ncccc2c1 — lower, -22.6%

Point of comparison: `C=C1CCC2C(C)(CO[C@@H]3O[C@H](CO)[C@@H](O)[C@H](O)[C@H]3O)C(O)CCC2(C)C1C(=O)CC1=CCOC1=O` (stereo not given in full), “activity change, negative = inhibition” value -5.21% [at 28 µM]. Against it:
- COc1ccc(C(=O)OC2C3C=COC(OC4OC(CO)C(O)C(O)C4O)C3C3(CO)OC23)cc1OC (stereo not given) — lower, -6.05% [at 28 µM]
- O=C(NO)c1cnc(N2CCN(S(=O)(=O)c3ccc4ccccc4c3)CC2)nc1 — higher, 13.3% [at 28 µM]

With `COc1cc(OC)c(C(CC(=O)N2CC(C)CC(C)C2)c2ccc3c(c2)OCO3)c(OC)c1` (stereo not given) the “activity change, negative = inhibition” value was -22.1% [at 114 µM].
